Glyco luc inh = N-linked glycosylation inhibition. reporter increase, % at 12.5 µM. hit rate 0.23% among 360,000. D54 ERlucT glycosylation luciferase reporter, 24 h; percent of 100 nM tunicamycin response;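 active means mean luciferase reporter signal, scaled so untreated is 0 and the glycosylation-blocking control 100, at or above a set limit in every replicate; inconclusive means mean reaches the limit but not every replicate does; inactive means mean below the limit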;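 further: luciferase carries N-glycosylation sites so blocking glycosylation raises the light; 0% = median of neutral control wells and 100% = median of 100 nM tunicamycin wells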
PfHsp90 set2 = growth inhibition of yeast expressing Plasmodium Hsp90; AID 504621; hit rate 0.32% among 310,000; S. cerevisiae expressing PfHsp90, BacTiter-Glo ATP, 48 h; yeast lacking PDR1 and PDR3 efflux regulators; inhibition, % at 9.4 µM;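 active means every replicate shows inhibition above about 80%, whatever the replicate mean, limit read from the data; inconclusive means mean inhibition reaches the set limit but some replicate falls short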;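 further: 0% = DMSO neutral controls and 100% = 20 µM radicicol positive controls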
Wnt bcat act = activators of Wnt/beta-catenin signaling; Wnt/beta-catenin reporter cell assay, activator, plate reader; activation, % at 9.35 µM; hit rate 1.2% among 300,000; AID 743398; in the data active means activation above about 30%, passing the limit was not always enough; inconclusive means no clear call, values can overlap the other calls;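 further: 0% = neutral control wells and 100% = positive control wells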
Vif inh = blocks HIV Vif function. HEK293T cells, Vif self-association by quenched fluorescence, imaging, 24 h. AID 602346. hit rate 0.35% among 340,000. inhibition, % at 7.49 µM; in the data active means inhibition above about 50%, passing the limit was not always enough; inconclusive means no clear call, values can overlap the other calls; inactive means below about 31%
MITF TRPM1 HTS = activators of MITF-driven TRPM1 promoter activity in SK-MEL-5 cells | activation, % at 12.5 µM | SK-MEL-5 TRPM1-promoter luciferase, 24 h; % of positive control, neutral wells = 0 | hit rate 0.75% among 300,000;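 active means mean activation of at least 80% with every replicate also reaching 80%; inconclusive means mean reaches 80% but some replicate falls short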;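 further: 0% = neutral control wells and 100% = parthenolide positive control wells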
esBAF inh = SWI/SNF esBAF complex inhibition; AID 602393; mouse ES cells, Bmi1-luciferase knock-in reporter, 24 h; 100% = twice the neutral-well signal; reporter increase, % at 12.5 µM; hit rate 2% among 350,000; in the data active means activation above about 40%; inconclusive means no clear call, values can overlap the other calls;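 further: 0% = median of the plate's neutral control wells and 100% = double that signal; a rise in the Bmi1 reporter signal indicates esBAF inhibition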
* = called active by the depositor; ? = inconclusive; nt = not tested or not shown; ! = not active in a repeat. An excerpt weighted towards active compounds, which were near 3% of everything screened.

SMILES | Glyco luc inh | PfHsp90 set2 | Wnt bcat act | Vif inh | MITF TRPM1 HTS | esBAF inh
COc1ccc2c(c1)CCc1cn[nH]c1-2 | 0.0 | -1.6 | 4.7 | -10.5 | nt | 6.0
O=Nc1c(-c2c(O)[nH]c3cc(Br)ccc23)[nH]c2ccccc12 | -0.9 | 5.0 | 77.3* | -3.0 | 8.0 | 111.1*
COc1cccc(C=NNC(=S)NC2CC3CCC2C3)c1O (stereo unspecified) | nt | nt | 37.2* | nt | nt | nt
C[C@@H]1CN([C@H](C)CO)C(=O)c2cc(-c3ccc(C#N)cc3)cnc2O[C@@H]1CN(C)Cc1cncnc1 | nt | nt | nt | nt | nt | -1.5
CCOC(=O)c1snc(C(=O)NC2CCCCC2)c1N | -1.4 | 14.2 | 19.9 | 3.1 | 84.1* | 59.7*
C[C@@H]1CCCCO[C@@H](CN(C)C(=O)c2ccccc2)[C@@H](C)CN([C@H](C)CO)C(=O)c2cc(NC(=O)Nc3ccccc3)ccc2O1 | nt | nt | nt | nt | nt | -1.6
COC(=O)C(Cc1ccc(OC(=O)c2ccccc2Cl)cc1)N1Cc2ccccc2C1=O (stereo unspecified) | -1.8 | -18.4 | nt | -2.7 | 48.1 | 44.4*
COc1cc(C)ccc1OCc1cc(C(=O)N(Cc2nccn2C)C(C)C)no1 | -5.4 | -3.1 | 27.0 | -1.9 | 75.3 | 94.4*
C/C(N)=C(/C#N)C(=O)CSc1nnc(Nc2cccc(C)c2C)s1 | -2.5 | 9.8 | 14.3 | -3.6 | 45.1 | 85.7*!
Cc1cc(OCc2ccc(C(=O)n3cccn3)o2)ccc1Cl | -0.6 | 34.6 | 46.8* | 5.0 | 11.0 | nt
O=C(c1ccc2oc(CCCc3ccccc3)nc2c1)N1CCCC1 | -3.8 | -18.9 | 34.7* | 4.3 | 64.0 | 70.9*
CO[C@H]1CN(C)C(=O)c2ccc(NC(C)=O)cc2OC[C@H](C)N(CC2CCCCC2)C[C@H]1C | nt | nt | nt | nt | nt | -0.4
Cc1nc(SCC(=O)N2CCNC2=O)c2ccccc2n1 | -1.6 | 1.5 | -4.8 | 13.3 | -8.1 | 11.3
Cc1ccc(S(=O)(=O)Nc2cccc3c2O[C@H](CN(C)C(=O)Nc2ccc4c(c2)OCO4)[C@@H](C)CN([C@H](C)CO)C3=O)cc1 | nt | nt | nt | nt | nt | 49.2*
CC1CCC2(CC1)NC(=O)N(NC(=O)CCc1c[nH]c3ccccc13)C2=O (stereo unspecified) | 1.3 | -14.0 | 0.5 | 3.5 | -14.6 | -0.8
O=[N+]([O-])c1ccc(C=Nc2ccc(Cl)c([N+](=O)[O-])c2)s1 | ? | 106.3* | -0.5 | 18.2 | -69.9 | -46.9
Cc1cc(N2CCOCC2)nc2ccc(NC(=O)CCC(=O)N3CCN(c4ccccc4)CC3)cc12 | -2.1 | -23.6 | 3.7 | 3.5 | 79.8 | 53.2*
COc1c(O)c(O)c2oc(-c3ccccc3)cc(=O)c2c1OC | -0.9 | 30.3 | -5.9 | -2.6 | nt | -9.0
c1cc(-c2cccs2)nc(-c2cccs2)c1 | 1.7 | -0.6 | -6.1 | nt | 37.9 | nt
C[C@H]1CN([C@@H](C)CO)C(=O)c2cc(C#CC3CC3)cnc2O[C@@H]1CN(C)C(=O)Nc1ccccc1 | nt | nt | nt | nt | nt | -7.1
Clc1ccc(C=NN2CCCCCC2)c(Cl)c1 | 0.7 | nt | 16.2 | -2.7 | 21.3 | 39.2
O=C(NC(Cc1c[nH]c2ccccc12)c1nnc2n1CCCCC2)c1ccccc1Cl (stereo unspecified) | 0.7 | -11.3 | nt | 5.1 | -11.0 | 1.6
Nc1ccc(C(=O)OCC(=O)Nc2ccc([N+](=O)[O-])cc2C(F)(F)F)cc1 | -1.2 | 1.8 | 3.0 | 1.4 | 10.8 | nt
Cc1cc(O)c(NC(=O)c2cccc([N+](=O)[O-])c2)cc1C | -2.1 | -15.7 | 30.4* | -14.8 | 6.5 | 39.3
CCCCNc1cc(=O)n(C)c(=O)[nH]1 | 0.7 | -12.9 | -2.2 | 8.1 | 2.5 | -5.4
SMILES | Glyco luc inh | PfHsp90 set2 | Wnt bcat act | Vif inh | MITF TRPM1 HTS | esBAF inh
O=C(Nc1ccc(Cl)c(S(=O)(=O)N2CCOCC2)c1)c1cc2ccccc2oc1=O | -1.8 | -14.3 | 3.0 | 31.3 | 27.0 | 81.6*
COc1ccc(C(=O)NCC2OCCc3ccccc32)c(O)c1 (stereo unspecified) | 0.8 | 15.0 | nt | 14.9 | 43.4 | 67.1*
CCCn1c(N)c(N(CCOC)C(=O)c2ccc(F)cc2F)c(=O)[nH]c1=O | -0.1 | 21.7 | -0.6 | -1.4 | -1.0 | -6.3
N#C/C(=C/c1cccs1)c1ccccn1 | -0.4 | -43.5 | 44.0* | -12.3 | ? | nt
O=C(COc1ccc(S(=O)(=O)N2CCCCC2)cc1)NC1CCCCC1 | -1.4 | -12.9 | -2.7 | -10.3 | 1.5 | 17.3
O=Nc1[nH]c(=O)c(/C=C(\O)c2ccccc2)nc1NO | 4.0 | 11.5 | -1.1 | 105.9* | 17.1 | 9.7
C[C@@H]1CCCCO[C@@H](CN(C)C(=O)C2CCCCC2)[C@H](C)CN([C@H](C)CO)C(=O)c2cc(NS(=O)(=O)c3ccc(Cl)cc3)ccc2O1 | nt | nt | nt | nt | nt | 3.4
CCOC(=O)c1cc(-c2ccc(N3C(c4ccsc4)=Cc4ccccc4C3CC(C)=O)cc2)cc([N+](=O)[O-])c1 (stereo unspecified) | nt | nt | -2.8 | nt | nt | nt
c1ccc(SCc2nc(-c3cccnc3)no2)cc1 | -8.5 | 2.2 | nt | -3.7 | 108.5* | 13.4
COc1cc(C(C)=O)ccc1OCC(=O)NCC1(N2CCCCC2)CCCCC1 | 1.3 | -9.5 | -1.9 | 51.0* | 3.5 | nt
Cc1cccc(N2CCN(c3cccc(C)c3)C2c2cccnc2)c1 | -1.4 | 13.0 | 37.4* | -3.8 | nt | 11.7
CCc1ccc(S(=O)(=O)NCCc2csc(C)n2)s1 | 1.2 | -5.7 | 2.7 | 18.3 | -11.8 | nt
CC(C)c1ccc(NC(=O)COc2ccccc2)cc1 | 2.2 | -2.2 | -2.0 | -0.7 | 65.7 | 79.3*
CC(C)c1ccc(C(=O)NC2=NCCS2)cc1 | -14.4 | -7.5 | 44.5* | nt | 43.5 | -6.9
O=[N+]([O-])c1cccc(-c2nnc(-c3ccccc3)o2)c1 | 0.1 | -4.7 | 45.8* | 16.6 | 50.9 | nt
CC(C)Nc1nc(NCCOc2ccccc2Cl)c2sc(-c3ccccc3)cc2n1 | -5.0 | nt | -3.4 | -2.4 | nt | -11.1
CC(=Nc1ccc(O)cc1)c1sc2ccccc2c1O | -6.5 | 13.9 | nt | 28.9 | 75.4 | nt
NC(=O)C1CCN(c2ccc3c(c2)S(=O)(=O)c2ccccc2C3=O)CC1 | -1.5 | 3.2 | 7.6 | 9.0 | 30.7 | 7.4
CCOc1cc(S(=O)(=O)NCCc2ccc(OC)c(OC)c2)c(OCC)cc1-n1cnnn1 | 0.6 | nt | nt | -3.6 | 1.7 | -0.8
COc1ccc2nc(N(CCN(C)C)C(=O)/C=C/c3cccs3)sc2c1 | 3.5 | -8.8 | -0.7 | 6.3 | -16.2 | nt
COc1cccc(NC(=O)N(C)C[C@H]2Oc3ncc(C4=CCCCC4)cc3C(=O)N([C@@H](C)CO)C[C@@H]2C)c1 | nt | nt | nt | nt | nt | 4.7
Cc1ccc(-c2nc(CSCC(=O)Nc3cc(C)on3)c(C)o2)cc1 | 4.5 | 22.4 | 0.6 | nt | nt | 2.9
Cc1cc(C(=O)CN2C(=O)C3CC=CCC3C2=O)c(C)n1-c1ccccc1 (stereo unspecified) | -11.9 | -38.6 | 48.1* | -2.2 | nt | -10.7
CSc1nc(N)n2nc(-c3ccc(Cl)cc3)cc2n1 | -5.0 | -10.5 | 48.7* | nt | nt | ?
Cc1cc(C(=O)Nc2cccc(-c3ccc(N4CCOCC4)nn3)c2)ccc1[N+](=O)[O-] | -9.8 | nt | 26.7 | -15.6 | 75.6 | nt
CC(=O)c1csc(Nc2ccccc2Cl)n1 | 0.5 | 26.2 | 1.3 | -3.4 | nt | nt
